Experimental data from PubChem BioAssay (NCI).
About 79,000 compounds went through this panel and 15% of them were active in at least one assay; those are over-represented in the sample as a whole. Activity calls are given as the source filed them. No stated cut-off is given here; in the data, active means growth inhibition above about 70%; inactive means the rest.

Assays:
[1] = NCI Yeast Anticancer Drug Screen. Data for the rad50EPP+ strain (AID 151);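 further: 0% = growth of vehicle-treated control cultures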; conditions: S. cerevisiae rad50 mutant strain, hits give high values
In short: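 Exposing the rad50EPP+ strain to each compound, growth was compared with vehicle-only cultures to give inhibition.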

[2] = NCI Yeast Anticancer Drug Screen. Data for the mgt1 strain (AID 153); conditions: S. cerevisiae mgt1 mutant growth inhibition, hits give high values
In short: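 Genetically defined yeast (mgt1) treated with compound; inhibition of growth expressed against vehicle-treated controls.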

[3] = NCI Yeast Anticancer Drug Screen. Data for the rad50 strain (AID 155);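 further: 0% = growth of vehicle-only cultures of the same strain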; conditions: S. cerevisiae rad50 strain growth inhibition, hits give high values
In short: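 Genetically altered yeast (DNA repair pathway); compound treatment; growth inhibition vs vehicle ctrl.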

[4] = NCI Yeast Anticancer Drug Screen. Data for the mec2-1 strain (AID 157); conditions: S. cerevisiae mec2-1 strain, hits give high values
In short: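 Readout is yeast growth inhibition, normalised to vehicle-treated controls, in the mec2-1 strain exposed to compound.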

[5] = NCI Yeast Anticancer Drug Screen. Data for the rad14 strain (AID 159);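 further: 0% = growth of vehicle-treated control cultures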; conditions: S. cerevisiae rad14 strain growth inhibition, hits give high values
In short: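 Test compounds were applied to a repair-deficient yeast strain. Its growth was then compared with that of cultures given vehicle alone, and inhibition was expressed relative to those controls.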

[6] = NCI Yeast Anticancer Drug Screen. Data for the sgs1 mgt1 strain (AID 161);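 further: 0% = growth of cultures given vehicle only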; conditions: S. cerevisiae sgs1 mgt1 strain, hits give high values
In short: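 This yeast growth screen uses a strain with defined DNA-repair lesions; compound-treated growth is compared with vehicle-treated growth.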

[7] = NCI Yeast Anticancer Drug Screen. Data for the CLN2oe strain (AID 163);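 further: 0% = growth of vehicle-only control cultures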; conditions: S. cerevisiae CLN2oe strain, hits give high values
In short: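 Values reflect how much compound exposure reduced yeast growth, referenced to vehicle-exposed cells. Assay organism is a strain with a defined genetic change affecting cell-cycle control.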

[8] = NCI Yeast Anticancer Drug Screen. Data for the cln2 rad14 strain (AID 165);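 further: 0% = growth equal to vehicle treated cultures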; conditions: S. cerevisiae cln2 rad14 strain, hits give high values
In short: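 Relative to vehicle controls, growth inhibition of compound-treated cln2 rad14 yeast was recorded.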

[9] = NCI Yeast Anticancer Drug Screen. Data for the bub3 strain (AID 167); conditions: S. cerevisiae bub3 mutant strain, hits give high values
In short: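 Yeast carrying a defined mutation is treated with each compound, and growth is compared with that of vehicle-exposed cells to give inhibition.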

[10] = NCI Yeast Anticancer Drug Screen. Data for the wt2 strain (AID 169);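 further: 0% = growth of vehicle-treated yeast cultures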; conditions: S. cerevisiae wt2 strain growth inhibition, hits give high values
In short: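 Values express reduction in yeast growth under compound treatment, referenced to vehicle-treated cells.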

[11] = NCI Yeast Anticancer Drug Screen. Data for the mlh1 strain (AID 171);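 further: 0% = growth of vehicle-treated control cultures of the same strain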; conditions: S. cerevisiae mlh1 strain growth inhibition, hits give high values
In short: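 Steps: expose the defined-mutant yeast strain to compound; expose a parallel culture to vehicle; measure growth; express compound effect as inhibition relative to the vehicle culture.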

[12] = NCI Yeast Anticancer Drug Screen. Data for the sgs1 strain (AID 173);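 further: 0% = growth of vehicle-only control cultures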; conditions: S. cerevisiae sgs1 mutant, hits give high values
In short: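 Treat defined-mutant yeast with compound; measure growth; calculate inhibition relative to vehicle-treated cells.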

[13] = NCI Yeast Anticancer Drug Screen. Data for the mlh1 rad18 strain (AID 175); conditions: S. cerevisiae mlh1 rad18 strain growth inhibition, hits give high values
In short: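 Test agents were incubated with a yeast strain of defined genotype (DNA damage repair defect). Inhibition of growth was derived by comparison with vehicle-exposed cultures.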

[14] = NCI Yeast Anticancer Drug Screen. Data for the rad18 strain (AID 177); conditions: S. cerevisiae rad18 mutant growth inhibition, hits give high values
In short: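 A genetically defined yeast mutant impaired in DNA damage repair was treated with test compounds, then its growth was measured against cultures receiving vehicle alone.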

[15] = NCI Yeast Anticancer Drug Screen. Data for the wt1 strain (AID 149);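 further: 0% = growth of vehicle-treated wt1 cultures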; conditions: S. cerevisiae wt1 strain (SPY 50644) growth inhibition, hits give high values
In short: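 wt1 yeast, compound-treated; % growth inhibition vs vehicle control.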

[16] = at 5.0 µM (retest, dose inferred, filed as 0.5)
[17] = at 50.0 µM (retest, dose inferred, filed as 5.0)

Measured: growth inhibition

CCC(=O)C1=C(O)c2cc(OC)ccc2CC1C(=O)OC (stereo not drawn)
inactive: [1]; at 1.2 µM 2% | [1]; at 3.7 µM 6% | [1]; at 11.0 µM 43% | [2]; at 1.2 µM -2% | [2]; at 3.7 µM -1% | [2]; at 11.0 µM 4% | [2]; at 33.0 µM 10% | [2]; at 100.0 µM 19% | [3]; at 1.2 µM -1% | [3]; at 3.7 µM -1% | [3]; [16] -9% | [3]; at 11.0 µM 6% | [3]; at 33.0 µM 4% | [3]; at 50.0 µM 13.1% | [3]; at 100.0 µM 28% | [4]; at 1.2 µM -1% | [4]; at 3.7 µM -4% | [4]; [16] -5% | [4]; at 11.0 µM -1% | [4]; at 33.0 µM 13% | [4]; [17] -1% | [4]; at 50.0 µM 13.2% | [4]; at 100.0 µM 35% | [5]; at 1.2 µM 2% | [5]; at 3.7 µM 6% | [5]; at 11.0 µM 11% | [5]; at 33.0 µM 19% | [5]; at 100.0 µM 35% | [6]; [16] -3% | [6]; at 50.0 µM 24% | [7]; at 1.2 µM -7% | [7]; at 3.7 µM -8% | [7]; at 11.0 µM 2% | [7]; at 33.0 µM 10% | [7]; at 100.0 µM 21% | [8]; [16] -5% | [8]; [17] 20% | [8]; at 50.0 µM 4.75% | [9]; at 1.2 µM -7% | [9]; at 3.7 µM -8% | [9]; [16] 7% | [9]; at 11.0 µM -9% | [9]; at 33.0 µM 2% | [9]; at 50.0 µM 38.9% | [9]; at 100.0 µM 15% | [10]; at 1.2 µM -2% | [10]; at 3.7 µM 3% | [10]; at 11.0 µM 8% | [10]; at 33.0 µM 14% | [10]; at 100.0 µM 30% | [11]; at 1.2 µM -5% | [11]; at 3.7 µM -1% | [11]; at 11.0 µM 2% | [11]; at 33.0 µM 10% | [11]; at 100.0 µM 26% | [12]; at 1.2 µM -1% | [12]; at 3.7 µM -1% | [12]; at 11.0 µM 4% | [12]; at 33.0 µM 18% | [12]; at 100.0 µM 37% | [13]; [16] 16% | [13]; at 50.0 µM 31.4% | [14]; at 1.2 µM -1% | [14]; at 3.7 µM -3% | [14]; at 11.0 µM 2% | [14]; at 33.0 µM 8% | [14]; at 100.0 µM 21%
active: [1]; at 33.0 µM 73% | [1]; at 100.0 µM 86% | [3]; [17] 73% | [6]; [17] 89% | [9]; [17] 78% | [13]; [17] 90%

CC1(C)OC(=O)C(=Cc2ccc([N+](=O)[O-])s2)C(=O)O1
inactive: [15]; at 1.2 µM -28% | [15]; at 3.7 µM -33% | [15]; at 11.0 µM -14% | [15]; at 33.0 µM 32% | [15]; at 100.0 µM 35% | [1]; at 1.2 µM -17% | [1]; at 3.7 µM -20% | [1]; at 11.0 µM -2% | [2]; at 1.2 µM -8% | [2]; at 3.7 µM 15% | [2]; at 11.0 µM 26% | [2]; at 100.0 µM 50% | [3]; at 1.2 µM -9% | [3]; at 3.7 µM -7% | [3]; [16] 28% | [3]; at 11.0 µM -13% | [3]; at 33.0 µM -6% | [3]; at 50.0 µM 68.6% | [4]; at 1.2 µM -28% | [4]; at 3.7 µM -5% | [4]; [16] 23% | [4]; at 11.0 µM -23% | [4]; at 33.0 µM 12% | [5]; at 1.2 µM -12% | [5]; at 3.7 µM -5% | [5]; at 11.0 µM 2% | [5]; at 33.0 µM 9% | [6]; [16] 56% | [7]; at 1.2 µM 14% | [7]; at 3.7 µM 26% | [7]; at 11.0 µM 29% | [7]; at 33.0 µM 63% | [9]; at 1.2 µM -18% | [9]; at 3.7 µM -13% | [9]; [16] 48% | [9]; at 11.0 µM -8% | [9]; at 33.0 µM 60% | [9]; at 100.0 µM 5% | [10]; at 1.2 µM 0% | [10]; at 3.7 µM -9% | [10]; at 11.0 µM -7% | [10]; at 33.0 µM 62% | [11]; at 1.2 µM -28% | [11]; at 3.7 µM -24% | [11]; at 11.0 µM -33% | [11]; at 33.0 µM 38% | [12]; at 1.2 µM -31% | [12]; at 3.7 µM -25% | [12]; at 11.0 µM -15% | [12]; at 33.0 µM 48% | [13]; [16] 10% | [13]; [17] 51% | [14]; at 1.2 µM 10% | [14]; at 3.7 µM 21% | [14]; at 11.0 µM 32% | [14]; at 100.0 µM 69%
active: [1]; at 33.0 µM 86% | [1]; at 100.0 µM 88% | [2]; at 33.0 µM 95% | [3]; [17] 89% | [3]; at 100.0 µM 98% | [4]; [17] 99% | [4]; at 50.0 µM 89.3% | [4]; at 100.0 µM 70% | [5]; at 100.0 µM 99% | [6]; [17] 100% | [6]; at 50.0 µM 90% | [7]; at 100.0 µM 97% | [9]; [17] 100% | [9]; at 50.0 µM 85% | [10]; at 100.0 µM 71% | [11]; at 100.0 µM 71% | [12]; at 100.0 µM 98% | [13]; at 50.0 µM 92.3% | [14]; at 33.0 µM 85%

CCOC(=O)C(Cc1c2ccccc2cc2ccccc12)(NC(C)=O)C(=O)OCC
inactive: [15]; at 1.2 µM -1% | [15]; at 3.7 µM 0% | [15]; at 11.0 µM -2% | [15]; at 33.0 µM -3% | [15]; at 100.0 µM -2% | [1]; at 1.2 µM 0% | [1]; at 3.7 µM 0% | [1]; at 11.0 µM 6% | [1]; at 33.0 µM 12% | [1]; at 100.0 µM 10% | [2]; at 1.2 µM -3% | [2]; at 3.7 µM -2% | [2]; at 11.0 µM -3% | [2]; at 33.0 µM -18% | [2]; at 100.0 µM -4% | [3]; at 1.2 µM -6% | [3]; at 3.7 µM -16% | [3]; [16] -8% | [3]; at 11.0 µM -22% | [3]; at 33.0 µM -4% | [3]; [17] 11% | [3]; at 100.0 µM -2% | [4]; at 1.2 µM 0% | [4]; at 3.7 µM 0% | [4]; [16] -6% | [4]; at 11.0 µM -1% | [4]; at 33.0 µM 1% | [4]; [17] 27%
active: [3]; at 50.0 µM 90.2% | [4]; at 50.0 µM 75.5%
